Source: PubChem
FEN1 inhibitor: inhibitors of human flap endonuclease 1; Potency, µM (series often up to 114 µM), hits mostly inhibitors; Recombinant FEN1 flap cleavage, fluorescence, 15 min; 390,000 compounds, 0.35% hits; note: nearly all actives have a fitted effect of over 65% in size
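In this screen, 50 nM flap DNA substrate was added to 10 nM FEN1 pretreated with compound for 15 min at room temperature; cleavage was followed with reads at 0 and 15 min, and Hill fitting gave concentration–response parameters.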
PGK inhibitor: blocks T. brucei phosphoglycerate kinase; P07378; PGK/GAPDH coupled, Kinase-Glo luminescence, 60 min; Potency, µM (doses to about 57.5 µM), most hits filed as inhibitors; 380,000 compounds, 0.043% hits; note: nearly all actives have a fitted effect of over 60% in size
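Recombinant glycosomal PGK reaction used 1,3-bisphosphoglycerate generated in-well by GAPDH (100nM final) in 100mM TEA pH 7.6, 5mM MgCl2, 0.01% Tween-20. After 60 minutes at room temperature, ATP was read by Kinase-Glo Plus luminescence end-point.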
Pol iota inh: DNA polymerase iota (human) inhibition; Pol iota fluorescent replication assay, 10 min; Potency, µM (series often up to 115 µM), hits mostly inhibitors; AID 588590; 390,000 compounds, 1% hits
Target sequence (Q9UNA4 whole entry, looked up): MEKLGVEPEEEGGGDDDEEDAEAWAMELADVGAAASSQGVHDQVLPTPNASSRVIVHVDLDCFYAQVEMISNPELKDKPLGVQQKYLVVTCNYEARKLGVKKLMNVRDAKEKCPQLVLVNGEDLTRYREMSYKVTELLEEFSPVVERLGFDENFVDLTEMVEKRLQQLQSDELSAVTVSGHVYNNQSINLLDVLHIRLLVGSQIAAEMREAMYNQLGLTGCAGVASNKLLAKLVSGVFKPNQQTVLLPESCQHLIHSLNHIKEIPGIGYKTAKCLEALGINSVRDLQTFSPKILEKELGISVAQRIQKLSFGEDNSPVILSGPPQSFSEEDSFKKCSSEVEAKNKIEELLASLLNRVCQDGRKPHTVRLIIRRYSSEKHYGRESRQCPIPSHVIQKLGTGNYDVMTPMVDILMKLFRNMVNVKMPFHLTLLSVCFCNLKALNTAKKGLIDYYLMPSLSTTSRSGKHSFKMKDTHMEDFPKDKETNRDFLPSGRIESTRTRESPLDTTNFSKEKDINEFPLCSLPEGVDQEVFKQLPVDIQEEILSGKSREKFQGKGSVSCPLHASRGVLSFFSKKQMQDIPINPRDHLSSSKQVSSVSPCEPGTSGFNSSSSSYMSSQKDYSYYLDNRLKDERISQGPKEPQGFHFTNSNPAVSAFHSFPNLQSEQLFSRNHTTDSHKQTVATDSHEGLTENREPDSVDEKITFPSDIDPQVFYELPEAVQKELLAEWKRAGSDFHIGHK
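Pol iota at 10 nM preincubated 15 min with compounds at room temperature; reaction started with fluorescent substrate, 50 nM final. Fluorescence read kinetically at 0 and 10 min; buffer-only wells as negative control.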
POLH inh: inhibitors of human DNA polymerase eta; Q9Y253; recombinant Pol eta, fluorescent DNA replication assay; Potency, µM (highest dose often 114 µM), usual class: inhibitors; 390,000 compounds, 1.2% hits
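Pol eta (10 nM) was preincubated with compounds for 15 min at room temperature, after which fluorescent replication substrate (50 nM final) was added to start the reaction. Fluorescence was read kinetically at 0 and 10 min.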
Pol kappa inh: blocks human DNA polymerase kappa activity; Q9UBT6; purified Pol kappa, fluorescent DNA synthesis assay, 10 min; Potency, µM (series often up to 107 µM), actives largely listed as inhibitors; 400,000 compounds, 0.53% hits
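First, compounds were pin-transferred onto 10 nM Pol kappa. After 15 min at room temperature, substrate was added to 50 nM final. Fluorescence was then measured kinetically at 0 and 10 min.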
Pol beta inh: blocks human DNA polymerase beta activity; P06746; Pol beta primer extension/strand displacement, fluorescence kinetic; Potency, µM (titrated, usually from 114 µM), actives largely listed as inhibitors; 340,000 compounds, 1.3% hits
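Enzyme-only controls used 10 nM Pol beta; buffer lacking enzyme served as negative control. Compound preincubated 15 min, then 50 nM substrate added; 0 and 10 min reads at room temperature.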
Each line names hits and unclear results; the compound was inactive in the other large screens. Only some compounds are listed: those with a hit (about 2.4% of all), similar ones and a draw of the others. Calls come from the whole dose curve; as a rule, active = well fitted curve in the direction sought with a large enough effect; inconclusive = small, poorly fitted or top-dose-only effect, or another doubt; inactive = no such curve, though single readings can be large; an effect the other way counts as inactive or inconclusive.

Cc1cccc(N2CCN(C(=O)Cn3ncc4c3-c3cc(C)ccc3OC4)CC2C)c1 (configuration not stated)	none
Cc1cccc(N2CC34C=CC(O3)C(C(=O)O)C4C2=O)c1 (configuration not stated)	none
CCOC(=O)C1=C(C)NC(=O)NC1c1ccco1 (configuration not stated)	Pol iota inh 45µM, POLH inh 79µM, Pol kappa inh inconclusive, Pol beta inh 35µM
COc1ccc2cc(C(=O)CS(=O)(=O)c3ccccc3)c(=O)oc2c1	none
CCOC(=O)Cc1ccc(NC(=O)N2CC(C)Oc3ccc(Cl)cc32)cc1 (configuration not stated)	none
N#CN=c1snc(-c2ccccc2)n1-c1ccc(Cl)cc1	none (no result: PGK inhibitor, POLH inh, Pol beta inh)
COC(=O)CSc1nc(SC)nc2c1sc1nc(-c3ccco3)c3c(c12)CC(C)(C)OC3	none (no result: Pol beta inh)
COc1ccc(/C=N/NC(=O)c2[nH]c3ccc(Br)cc3c2-c2ccccc2)c(C(=O)O)c1OC	FEN1 inhibitor inconclusive, Pol iota inh inconclusive, POLH inh 31.6µM, Pol beta inh inconclusive
COc1ccccc1-n1c(C)cc(/C=C2/C(=N)N3C(=NC2=O)SN=C3S(C)(=O)=O)c1C	POLH inh 79µM
CSc1nc(NCc2ccco2)c2c3c(sc2n1)CN(C)CC3	Pol beta inh 40µM (no result: FEN1 inhibitor, PGK inhibitor, Pol iota inh, POLH inh, Pol kappa inh)
CC(=O)C1=C(O)C(=O)N(CCc2c[nH]c3ccccc23)C1c1ccc(C)cc1 (configuration not stated)	none
O=C(Nc1ccc2nc(SCC(=O)N3CCOCC3)sc2c1)c1ccccc1Cl	none
O=C(Nc1nnc(C2CC2)s1)C1Cc2ccccc2CN1S(=O)(=O)c1cccs1 (configuration not stated)	POLH inh 7.1µM, Pol kappa inh inconclusive, Pol beta inh 11µM
COc1cc(C)c2ccccc2n1	none (no result: PGK inhibitor, POLH inh, Pol beta inh)
CC(C)(C)CC(C)(C)N=C1Nc2cc(Cl)c(Cl)cc2N[C@]12C[C@H]1CCCC(=O)N3CC[C@@H](C2)[C@@H]13	Pol iota inh inconclusive (no result: PGK inhibitor, POLH inh, Pol beta inh)
Cc1ccc2nc(SCC(=O)NCCc3ccccc3)nc(=O)n2c1	none (no result: Pol beta inh)
CC(C)(C)OC(=O)N1CCC(c2c(C(=O)Nc3ccc4c(c3)OCCO4)cnn2-c2ccc(F)cc2F)CC1	none
O=[N+]([O-])c1ccc(Cl)c(S(=O)(=O)Nc2ccc(-c3ccc(N4CCCC4)nn3)cc2)c1	Pol iota inh inconclusive, POLH inh 45µM (no result: Pol beta inh)
Cc1ccccc1OCC(=O)Nc1ccc2c(c1)OCO2	none
CCOc1ccc(/C=C2\SC(=O)N(c3ccc(O)cc3)C2=O)cc1OC	none
Cc1ccccc1Nc1nnc(SCc2cc(=O)n3ccsc3n2)s1	none
CN(C)c1ccc(/C=C2/CCc3ccccc32)cc1	none (no result: PGK inhibitor, POLH inh, Pol beta inh)
N=C1/C(=C\c2ccc(SCc3ccccc3)o2)C(=O)N=C2SC(CC(=O)N3CCOCC3)=NN12	Pol iota inh 10µM, POLH inh 56µM, Pol kappa inh inconclusive, Pol beta inh inconclusive
Nc1ccc(S(=O)(=O)Nc2nc3ccccc3o2)cc1	Pol iota inh inconclusive, POLH inh 45µM, Pol kappa inh inconclusive, Pol beta inh 79µM
O=C(NCCc1c[nH]c2ccccc12)c1ccc2nc[nH]c2c1	Pol iota inh inconclusive, POLH inh 50µM (no result: Pol beta inh)
COc1ccc(S(=O)(=O)NCCc2csc3nc(-c4ccc(Cl)cc4)nn23)cc1C	none
CCCOC(=O)c1cc(-c2ccc(/C=C3/C(=O)N(C)C(=O)C(C#N)=C3C)o2)ccc1Cl	Pol iota inh inconclusive, POLH inh 25µM (no result: Pol beta inh)
O=C1/C(=C/c2ccc(Cl)cc2)SC(=S)N1CCC(=O)N1CCCCC1CCO (configuration not stated)	Pol beta inh inconclusive
OCCCc1cn(-c2ccccc2)c2ccccc12	none
COc1ccc(C(=O)c2sc(Nc3cc(Cl)ccc3C)nc2N)cc1OC	Pol iota inh inconclusive, Pol beta inh 28µM
COC(=O)C(C(C)=O)C1=C/C(=N\S(=O)(=O)c2ccc(C)cc2)c2ccccc2C1=O (configuration not stated)	none
COc1ccc2[nH]c(=O)c(-c3nnn(-c4ccccc4)n3)cc2c1	none
